The results in this text go back to PubChem BioAssay (NCI).

Common to all, as to assay: NCI-60 one-dose screen, 48 h (100 = growth as untreated, 0 = no growth, -100 = all killed)
Common to all, as to conditions: 10 µM unless noted

The test system of experiment [1] is SK-MEL-2 melanoma.
Experiment [2] deals with EKVX NSCLC.
In experiment [3] the test system is SN12C renal.
The subject of experiment [4] is UO-31 renal.
For experiment [5], the system named is ACHN renal.
Experiment [6] deals with CAKI-1 renal.
In experiment [7] the test system is A498 renal.
For experiment [8], the system named is CCRF-CEM leukemia.
Experiment [9] concerns SR leukemia.
The test system of experiment [10] is RPMI-8226 leukemia.
In experiment [11] the test system is OVCAR-8 ovarian.
In experiment [12] the test system is OVCAR-5 ovarian.
Experiment [13] concerns OVCAR-4 ovarian.
Experiment [14] concerns SK-OV-3 ovarian.
For experiment [15], the system named is IGROV1 ovarian.
The subject of experiment [16] is OVCAR-3 ovarian.
Experiment [17] deals with HS 578T breast.
The subject of experiment [18] is NCI/ADR-RES ovarian.
In experiment [19] the test system is MOLT-4 leukemia.

This is part of a sample that, as a whole, favours compounds with a hit. Of some 83,000 tested, about 20% had one in any assay.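 Plates (96-well) were seeded with cells, treated with compound at one concentration, and incubated for 48 hours before percent growth was determined.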 Values without a mark were called inactive. Activity calls are given as the source filed them. Rule for the calls: active = growth percent below 10; inactive = the rest.

With `COc1ccc2cc(-c3cc(OC)c(OC)c(OC)c3)c(=O)oc2c1`, the growth in [1] is 62.3%; in [2], 54.1%; in experiment [3], 92.7%; in [4], 87.7%; in experiment [5], 90.1%; in [6], 79.3%. Besides, the growth was 53% in experiment [7]; 74.6% in [8]; 26.8% in experiment [9]; 83.6% in experiment [10]; 82.8% in experiment [11]; 94.2% in experiment [12]. For the same molecule, the growth was 79.9% in experiment [13]; 72% in experiment [14]; 82.3% in [15]; 81.8% in experiment [16]; 75.5% in experiment [17]; 49% in experiment [18].

With `CCc1c2c(nc3ccc(OC(=O)OCc4ccc(B5OC(C)(C)C(C)(C)O5)cc4)cc13)-c1cc3c(c(=O)n1C2)COC(=O)[C@]3(O)CC`, the growth in [1] is -30.5% (active); in [2], 37.3%; in experiment [3] it was -4.2% (active); in experiment [4], -72.1% (active); in experiment [5], -53.6% (active); in [6] it was -44.1% (active). The growth in experiment [7] is -65.1% (active); in experiment [8], 17.9%; in experiment [19], 20.3%; in experiment [10], 8.86% (active); in [11], 0.492% (active); in experiment [13] it was 11.1%. Further, the growth in experiment [14] is 3.1% (active); in [15], 6.81% (active); in [16], -17.5% (active); in experiment [17] it was 20.7%; in [18], -0.875% (active).

As to `O=C(N=c1oc2ccccc2cc1-c1cc2ccccc2[nH]1)c1ccc(Cl)cc1`, the growth in experiment [1] is 101%; in experiment [2] it was 38.9%; in [3], 80.3%; in experiment [4], 54.5%; in experiment [5], 6.82% (active); in experiment [6], 56.2%. Besides, the growth in [7] was 69.6%; in experiment [8], 24.7%; in experiment [10], 38.5%; in experiment [11] it was 50.5%; in experiment [12], 89.3%; in [13], 57.7%. In addition, the growth was 57.3% in experiment [14]; 29.7% in experiment [15]; 50.5% in experiment [16]; 63.3% in [17]; 38.6% in experiment [18].

As for `Nc1ccc2c(c1)c(N)nn2C(=O)Nc1ccc(Cc2ccccc2)cc1`, the growth was 73.7% in experiment [1]; 82.3% in [2]; 61.1% in experiment [3]; 39.3% in experiment [4]; 48.9% in experiment [5]; 38.9% in [6]. For the same molecule, the growth in experiment [7] is 103%; in experiment [8], 55.5%; in [19], 27.8%; in experiment [10], 28.2%; in experiment [11], 83.5%; in experiment [12] it was 67.2%. For the same molecule, the growth was 56.2% in [13]; 107% in experiment [14]; 83.4% in [15]; 70.1% in experiment [16]; 101% in experiment [17]; 78% in experiment [18].

Regarding `COC(=O)CCC1=C(C)C2=NC1=CC1=NC(=CC3=NC(=Cc4[nH]c(/c(=C(/C)O)c4C)=C2)C(C(C)=O)=C3C)C(C)=C1CCC(=O)OC`, the growth in experiment [1] is 102%; in [2], 99.7%; in [3], 97.8%; in [4], 100%; in [6] it was 98.8%; in [7], 90.1%. Also, the growth in [8] is 101%; in [9], 111%; in experiment [10] it was 85.7%; in experiment [11] it was 100%; in [13], 107%; in experiment [14], 95.1%. Further, the growth was 108% in experiment [15], 107% in [16], 89.1% in [17] and 103% in [18].

On to `COc1cc2ncn3c(=O)c4c5c(sc4nc3c2cc1OC)CCCC5`, for which the growth in [1] is 91.4%; in experiment [2] it was 83.2%; in [3], 109%; in [4] it was 95.7%; in [5], 103%; in [6] it was 92.5%. The growth is 112% in experiment [7]; 137% in experiment [8]; 134% in experiment [9]; 105% in [10]; 107% in experiment [11]; 98.8% in [12]. Also, the growth in experiment [13] is 92.7%; in experiment [14], 97.5%; in experiment [15], 98.8%; in experiment [16] it was 100%; in experiment [17], 94.7%; in experiment [18] it was 96%.

For the molecule `C=C(C)[C@@H]1CC[C@]2(C(=O)NC3CCCCC3)CC[C@]3(C)[C@H](CC[C@@H]4[C@@]5(C)CCC(=O)C(C)(C)[C@@H]5CC[C@]43C)[C@@H]12`, the growth in [1] was 95%; in experiment [2], 93.9%; in experiment [3], 86%; in experiment [4], 76.1%; in [5] it was 99.8%; in experiment [6], 76.6%. Also, the growth is 83.3% in experiment [7]; 88% in experiment [19]; 115% in [9]; 83.1% in experiment [10]; 94.6% in experiment [11]; 96.5% in [12]. The growth in [13] is 82.1%; in experiment [14] it was 97.1%; in experiment [15], 101%; in [16] it was 96.7%; in experiment [17] it was 89.5%; in experiment [18], 104%.

Turning to `CCN(CC)c1ccc(C(=O)c2ccc(N(CC)CC)cc2)cc1`, the growth in experiment [1] was 18.7%; in [2], 55%; in experiment [3], 40.8%; in [4] it was 60.4%; in [5] it was 53.1%; in [6] it was 43.4%. Also, the growth was 41.1% in experiment [7]; 19.8% in [8]; 24.3% in [19]; 20.8% in [10]; 32.2% in experiment [11]; 40.8% in experiment [12]. Besides, the growth is 61.4% in [13]; -1.44% (active) in experiment [14]; 37.3% in experiment [15]; -20.3% (active) in experiment [16]; 36.2% in experiment [17]; -27.8% (active) in [18].

Turning to `COc1ccc(-c2cc(-c3cc(OC)c(OC)c(OC)c3)c(C#N)c(N3CCOCC3)n2)cc1O`, the growth was 68.2% in [1]; 59.8% in experiment [2]; 60.1% in [3]; 56.8% in experiment [4]; 66.7% in experiment [5]; 51.5% in experiment [6]. The growth in experiment [7] was 74.8%; in experiment [8] it was 42.8%; in experiment [19], 55.4%; in experiment [10], -23.8% (active); in [11] it was 56.3%; in experiment [12] it was 20.5%. The growth in [13] is 89.6%; in experiment [14] it was 81.2%; in experiment [15], 59.3%; in experiment [16], 27.4%; in experiment [18], -51.5% (active).
